According to PubChem BioAssay (NCI):
This is part of a sample that, as a whole, favours compounds with a hit. Of some 83,000 tested, about 20% had one in any assay.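 Growth was measured after 48 h exposure to one concentration of compound in 96-well plates. Values under 10 count as active.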 Activity calls are given as the source filed them.

Each compound was assayed on SW-620 colon (assay: NCI-60 one-dose screen, 48 h (100 = growth as untreated, 0 = no growth, -100 = all killed)). Details: 10 µM unless noted.
Protocol: Growth inhibition of the SW-620 human tumor cell line is measured as a screen for anti-cancer activity. Cells are grown in 96 well plates and exposed to the test compound for 48 hours. Compounds are tested at a single concentration, which is 10^-5 M for most compounds. The reported endpoint is percent growth (GI% or GIPRCNT), where numbers from 0 - 100% represent growth inhibition, and numbers from -100% - 0 represent cell death. For example, a value of 40 represents 60% growth inhibition. A value of 0 means no net growth occurred over the course of the experiment. A value of -40 indicates 40% of cells at the beginning of the experiment died by the end of the experiment. A value of -100 means all cells are dead at the end of the experiment.
NCI-60 Human Tumor Cell Lines Screen was performed using the standard one-dose NCI protocol, which is described in more detail at https://dtp.cancer.gov/discovery_development/nci-60/default.htm.
Compounds with GIPRCNT values below 10 were considered active. Activity score was based on GIPRCNT using the following formula: […]
Score is 0 for GIPRCNT values of 100 or above, 50 for GIPRCNT values of 0, and 100 for GIPRCNT values of -100.
In the case of `O=c1ccn(-c2ncnc3nc[nH]c23)cc1`, the growth was 96% (inactive).
`N=c1ccc2nc3ccc(N)cc3sc-2c1` was tested, and the growth was 31.7% (inactive).
In the case of `CC(C)(C)n1cc(-c2ccnc(NCCNS(=O)(=O)c3ccc(F)cc3)c2)c(-c2cccc(O)c2)n1`, the growth was 11% (inactive).
In the case of `O=C(Oc1ccccc1[N+](=O)[O-])C1CCCN1C(=O)OCc1ccccc1` (stereo not given), the growth was 105% (inactive).
For `CCN(CC)c1ccc(CNc2ccnc3ccccc23)cc1`, the growth was 70.8% (inactive).
With `N#Cc1c(-c2ccccc2)cc(-c2ccccc2)n(CC(=O)NO)c1=O` the growth was 59.8% (inactive).
For `O=C(/C=C/c1cc(-c2ccc3c(c2)OCO3)n[nH]1)c1ccc2c(c1)OCO2`, the growth was 93.8% (inactive).
For `CC(C)CSc1nc(NN)c(C#N)c(-c2ccccc2)n1`, the growth was 99.3% (inactive).
In the case of `Cc1ccc(S(=O)(=O)C2=C3C(=C(c4ccccc4)c4ccccc43)CN(S(=O)(=O)c3ccc(C)cc3)C2)cc1`, the growth was -17.7% (active).
For `COc1ccc(CNCCCN2C(=O)c3ccc4c5c(ccc(c35)C2=O)C(=O)N(CCCNCCCCNCCCN)C4=O)c(OC)c1OC`, the growth was 10.8% (inactive).
With `Cc1nn(-c2ccc(Cl)cc2)c2ncnc(N/N=C/c3cccc([N+](=O)[O-])c3)c12` the growth was 88.9% (inactive).
In the case of `Clc1cc(Cl)c2nc(-c3ccc(-c4ccc(/C=N/NC5=NCCN5)cc4)s3)cn2c1`, the growth was 79.2% (inactive).
`O=[N+]([O-])c1ccc(Sc2ncccn2)c([N+](=O)[O-])c1` was tested, and the growth was 22.8% (inactive).
With `O=C(c1ccccc1)c1c(/C=C/c2ccccc2)c2ccccc2[nH]c1=O` the growth was 101% (inactive).
With `CCN(CC)CCOC(=O)C(c1ccccc1)(c1ccccc1)C(C)C` the growth was 97.3% (inactive).
`CCCCN(CCCC)C(=N)c1ccnc2ccccc12` was tested, and the growth was 100% (inactive).
In the case of `N[C@H]1CN(C(=O)c2cc3cc(Br)c(F)c(F)c3[nH]2)C[C@@H]1O`, the growth was 101% (inactive).
For `CCN(CC)CCCNc1nccc2ccc(Cl)cc12`, the growth was 104% (inactive).
In the case of `COc1cc(-c2nn(-c3cccc(NC(=O)Nc4cc(C(F)(F)F)cc(C(F)(F)F)c4)c3)cc2-c2ccncc2)ccc1Cl`, the growth was -2.89% (active).
`Nc1nc(Nc2cc(Cl)cc(Cl)c2)nn1S(=O)(=O)c1ccc2ccccc2c1` was tested, and the growth was 67.6% (inactive).
For `Cc1ccc(N2CCN(C(C)C(N)=O)CC2)cc1` (stereo not given), the growth was 107% (inactive).
`CCOC(=O)c1ccc2c(c1)nc(-c1ccc(OCc3ccccc3)c(OC)c1)n2-c1cc(C(C)(C)C)[nH]n1` was tested, and the growth was 98% (inactive).
With `Nc1nc(=O)c2ccccc2s1` the growth was 116% (inactive).
For `O=C(CSc1nc2ccccc2[nH]1)Nc1ccc(-c2nc3ccccc3s2)c(Cl)c1`, the growth was 22.1% (inactive).
In the case of `COc1ccc(-c2nc(SCCC(C)C)nc(Nc3ccc(F)c(Cl)c3)c2C#N)cc1`, the growth was 54.8% (inactive).
In the case of `CN(C)c1ncnc2c1ccn2C1OC(CO)C(O)C1O` (stereo not given), the growth was 36.3% (inactive).
For `CN(C)c1cccc2c(S(=O)(=O)/N=C(\N)Nc3nc4ccccc4s3)cccc12`, the growth was 31% (inactive).
With `C=C1CCC2C3(C)COC(c4ccccc4)OC3CCC2(C)C1/C=C/C1=CCOC1=O` (stereo not given) the growth was 25.6% (inactive).
For `CO[C@H]1NC(=O)N(S(=O)(=O)c2ccc(Cl)cc2)[C@@H]1OC`, the growth was 108% (inactive).
In the case of `COc1ccc(OC)c(C2OC(c3ccc4ccccc4c3O)=NN2C(C)=O)c1` (stereo not given), the growth was 54.5% (inactive).
With `COc1cc2c(c(OC)c1OC)-c1ccc(N)c(=O)cc1[C@@H](NC(C)=O)CC2` the growth was 22.7% (inactive).
`C=C1C(=O)O[C@H]2[C@H]1CC/C(Cn1cc(CNC(=O)c3cc4ccccc4[nH]3)nn1)=C\CC[C@@]1(C)O[C@@H]21` was tested, and the growth was -32.5% (active).
`O=[N+]([O-])c1cc(S(=O)(=O)Oc2ccccc2)ccc1Cl` was tested, and the growth was 23.5% (inactive).
For `COc1ccc(Nc2nc(N)nc3c2CCN(Cc2ccc(OC)cc2OC)C3=O)cc1`, the growth was 80% (inactive).
In the case of `Cc1nc2ncccc2nc1Nc1ccc(S(=O)(=O)Nc2cncs2)cc1`, the growth was 102% (inactive).
With `COc1cc2c(cc1OCCCCCn1c3ccccc3c3ccccc31)N=C[C@@H]1CCCN1C2=O` the growth was -79.1% (active).
`COc1ccc(S(=O)(=O)Nc2cc(/C=C\c3cc(OC)c(OC)c(OC)c3)cc(OC)c2OC)cc1` was tested, and the growth was 26.4% (inactive).
For `COc1ccc(C2C=C(c3ccc(OC)c(OC)c3)N=C3SC=C(C)N32)c(Br)c1` (stereo not given), the growth was 109% (inactive).
`COc1cc(Nc2nc(N[C@H]3CCCC[C@@H]3N)nc3cc[nH]c(=O)c23)cc(OC)c1` was tested, and the growth was 14.2% (inactive).
In the case of `CC(=O)Nc1ccc(S(=O)(=O)n2ccc(-c3ccc4c(c3)CCC(C)(C)O4)n2)cc1`, the growth was 82.5% (inactive).
